This is a sample that favours compounds with a hit; in the whole collection about 3.9% have one here.
TROY signal inh: TROY signaling inhibition; Q293 LMP1-TROYcd NF-kB luciferase reporter, 4 h; inhibition, % at 10 µM; 360,000 compounds, 0.98% hits;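 active = compounds whose plate-normalised and pattern-corrected inhibition of the luciferase reporter signal at the single screening dose is 50% or more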
C8 TRAIL sens: caspase-8 TRAIL sensitization. 360,000 compounds, 1% hits. NB7+C8 cells + TRAIL, ATPlite viability luminescence. inhibition (viability loss, TRAIL sensitization), % at 10 µM;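 active = compounds causing at least 50% loss of cell viability in the single-dose screen, relative to plate controls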
TWEAK-Fn14 inh: TWEAK-Fn14 signaling inhibition. inhibition, % at 10 µM. AID 1159606. 360,000 compounds, 2% hits. TWEAK-stimulated Fn14 reporter cells, luciferase luminescence, 8 h; in the data active = inhibition above about 50%
HIF-2a inh: inhibitors of HIF-2a; 360,000 compounds, 0.72% hits; inhibition, % at 18.8 µM; 786-0 RCC cells HIF-2a reporter, luciferase luminescence, overnight;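 active = inhibition of the luminescence signal of 40% or more relative to plate controls, in a single-dose primary screen at 18.75 µM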
aSyn UTR inh: 5' untranslated region of α-synuclein, MLPCN primary screen | alpha-synuclein 5'UTR reporter, inhibitor activity | inhibition, % (tested at 7.5 µM) | 300,000 compounds, 0.82% hits | AID 1813; in the data active = inhibition above about 60%;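 note: H4 neuroglioblastoma cells stably carrying SNCA 5'UTR luciferase fusion; 0% = DMSO wells and 100% = positive control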
HSP90 inh: HSP90 refolding inhibition in rabbit reticulocyte lysate; AID 1789; inhibition, % at 5.6 µM; luciferase refolding luminescence, 3 h; 290,000 compounds, 0.91% hits;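 active = inhibition above the screen-wide mean plus 3 SD, computed separately per campaign, cut at about 16% in these data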;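 note: 0% = DMSO wells and 100% = 60 µM geldanamycin wells; inhibitors lower the luminescence because luciferase stays unfolded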
* = called active by the depositor.

`COC(=O)[C@@H](NC(=O)Nc1ccc2c(c1)OCCO2)C(C)C` gave TROY signal inh 29, C8 TRAIL sens 4, TWEAK-Fn14 inh -4, HIF-2a inh -1, aSyn UTR inh 14 and HSP90 inh 6.
For CSc1ncc(Cl)c(C(=O)Nc2nnc(SC/C=C/c3ccccc3)s2)n1 the results were TROY signal inh 30, C8 TRAIL sens -11, TWEAK-Fn14 inh -12, HIF-2a inh 7, aSyn UTR inh 9 and HSP90 inh 1.
`CC(C)(C)c1cc(=O)[nH]c(SCc2ccccc2Cl)n1` gave TROY signal inh 54*, C8 TRAIL sens -11, TWEAK-Fn14 inh -5, HIF-2a inh 14, aSyn UTR inh 19 and HSP90 inh 5.
For Cc1cc(C)cc(N2C(N)=NC(N)=NC2c2cccc(Cl)c2)c1 (stereo not drawn) the results were TROY signal inh 16, C8 TRAIL sens 69*, TWEAK-Fn14 inh 18, HIF-2a inh 13, aSyn UTR inh 12 and HSP90 inh 5.
`CC1(C(=O)NS(=O)(=O)c2ccc(F)cc2F)CCN1C(=O)c1ccc(C2CCCCC2)cc1` (stereo not drawn) gave TROY signal inh -14, C8 TRAIL sens -4, TWEAK-Fn14 inh 8 and HIF-2a inh 5.
CC1=CN2C(c3cccc([N+](=O)[O-])c3)=NON(c3ccc(C)cn3)C2C=C1 (stereo not drawn) was read as TROY signal inh 60*, C8 TRAIL sens -7, TWEAK-Fn14 inh -33 and HIF-2a inh -20.
O=C(Nc1nc2c(s1)CCCC2)c1ccc(Br)o1 was read as TROY signal inh -27, C8 TRAIL sens 57*, TWEAK-Fn14 inh 37, HIF-2a inh -207, aSyn UTR inh -41 and HSP90 inh 16*.
CCC(=O)n1nc(-c2ccc(Cl)cc2)nc1SC was read as TROY signal inh -31, C8 TRAIL sens 11, TWEAK-Fn14 inh 77*, HIF-2a inh -215, aSyn UTR inh -104 and HSP90 inh 1.
O=C(O)c1ccc(-c2ccccc2)[nH]1 was read as TROY signal inh -3, C8 TRAIL sens -21, TWEAK-Fn14 inh 8, HIF-2a inh 14, aSyn UTR inh -17 and HSP90 inh -1.
Cc1noc(C)c1C(=O)OC(C)C(=O)c1c[nH]c2ccccc12 (stereo not drawn) was read as TROY signal inh 3, C8 TRAIL sens -17, TWEAK-Fn14 inh 14 and HIF-2a inh 17.
For Cn1c2ccccc2c(=O)c2cc(C#CC3=CCCCC3)ccc21 the results were TROY signal inh 60*, C8 TRAIL sens 43, TWEAK-Fn14 inh 48 and HIF-2a inh -83.
`Cn1c(NCC(O)c2ccccc2)nc2c1c(=O)n(Cc1ccc(Cl)c(Cl)c1)c(=O)n2C` (stereo not drawn) gave TROY signal inh 54*, C8 TRAIL sens 2, TWEAK-Fn14 inh 49, HIF-2a inh 31, aSyn UTR inh 27 and HSP90 inh -1.
For CC1(C(=O)NCc2ccc3c(c2)OCO3)CCN1Cc1csc2ccccc12 (stereo not drawn) the results were TROY signal inh 16, C8 TRAIL sens 5, TWEAK-Fn14 inh -6 and HIF-2a inh -9.
Screening COc1ccc(-c2cc(C(=O)N3CCN(c4ccccc4OC)CC3)no2)cc1 returned TROY signal inh 7, C8 TRAIL sens 6, TWEAK-Fn14 inh 50, HIF-2a inh 1, aSyn UTR inh -7 and HSP90 inh -3.
COc1ccccc1/C=C/C=C1\Oc2c(ccc(O)c2CN(C)C)C1=O was read as TROY signal inh 6, C8 TRAIL sens 3, TWEAK-Fn14 inh 2, HIF-2a inh -53, aSyn UTR inh 0 and HSP90 inh 8.
For O=C(CC[C@H]1O[C@@H](n2cnc3c(NC(=O)c4ccccc4)ncnc32)[C@H](O)[C@@H]1O)N[C@@H](CO)c1ccccc1 the results were TROY signal inh 7, C8 TRAIL sens -6, TWEAK-Fn14 inh 6 and HIF-2a inh -12.
Screening Cc1nn(-c2ccccc2)c2nc(C(Cl)(Cl)Cl)[nH]c(=O)c12 returned TROY signal inh 51*, C8 TRAIL sens -18, TWEAK-Fn14 inh 12, HIF-2a inh 6, aSyn UTR inh 7 and HSP90 inh 1.
Screening Cc1cccc(CN2C(=O)/C(=C\c3ccc(C(=O)NCCCN4CCN(C)CC4)cc3)Oc3ccccc32)c1 returned TROY signal inh -11, C8 TRAIL sens 43, TWEAK-Fn14 inh -173, HIF-2a inh 3, aSyn UTR inh 95* and HSP90 inh -4.
Screening Clc1ccc(-c2nc3n(n2)Cc2ccccc2-3)cc1 returned TROY signal inh -34, C8 TRAIL sens 59*, TWEAK-Fn14 inh 52*, HIF-2a inh -189, aSyn UTR inh -5 and HSP90 inh 2.
`CCOC(=O)C1(CCOc2ccccc2)CCN(Cc2cccc(F)c2)CC1` gave TROY signal inh 11, C8 TRAIL sens 22, TWEAK-Fn14 inh -8, HIF-2a inh 18, aSyn UTR inh 8 and HSP90 inh 2.
CCOc1cc(/C=C2\CCC/C(=C\c3cc(Cl)c(O)c(OCC)c3)C2=O)cc(Cl)c1O was read as TROY signal inh 61*, C8 TRAIL sens 3, TWEAK-Fn14 inh 77*, HIF-2a inh 89*, aSyn UTR inh -329 and HSP90 inh 2.
Cc1ccc(C(=O)NC2=NCCS2)cc1 was read as aSyn UTR inh -118 and HSP90 inh 12.
Screening CCOc1ccc(-c2cc(C(=O)Nc3ccc(C)c(NS(C)(=O)=O)c3)[nH]n2)c(C)c1 returned TROY signal inh 39, C8 TRAIL sens 30, TWEAK-Fn14 inh 52* and HIF-2a inh -47.
`CCCCn1c(N)c(N(C(=O)CSc2nncn2-c2ccccc2C)C2CCCC2)c(=O)[nH]c1=O` gave TROY signal inh -4, C8 TRAIL sens 1, TWEAK-Fn14 inh 2 and HIF-2a inh 7.
Screening COc1ccc(CN(C)C[C@@H]2OCCCC[C@H](C)Oc3ccc(NC(=O)Nc4ccc(F)cc4)cc3C(=O)N([C@H](C)CO)C[C@H]2C)cc1 returned TROY signal inh -6, C8 TRAIL sens 11, TWEAK-Fn14 inh 0 and HIF-2a inh -19.
For COc1ccc2[nH]c(=O)c(CN(Cc3cccs3)S(=O)(=O)c3c(C)ccc4nsnc34)cc2c1 the results were TROY signal inh 25, C8 TRAIL sens 25, TWEAK-Fn14 inh 61*, HIF-2a inh 1, aSyn UTR inh 89* and HSP90 inh 0.
`COc1cccc(/C=C2\SC(=S)N(CCC(=O)N3CCCCC3CCO)C2=O)c1` (stereo not drawn) gave TROY signal inh -10, C8 TRAIL sens -2, TWEAK-Fn14 inh 5, HIF-2a inh 31, aSyn UTR inh -27 and HSP90 inh 5.
`c1cncc(-c2nnc(-c3cccnc3)nn2)c1` gave TROY signal inh -31, C8 TRAIL sens -11, TWEAK-Fn14 inh -2, HIF-2a inh -40, aSyn UTR inh -34 and HSP90 inh 7.

From PubChem BioAssay
